The list is not random: actives were taken first. Their share in the collection is about 3%.
esBAF inh: Bmi1 luciferase reporter increase in mESCs, primary screen, esBAF inhibitor project, mouse ES cells, Bmi1 luciferase knock-in, single point; 24 h; 100% = twice the neutral-well signal; reporter increase, % at 12.5 µM; hit rate 2% among 350,000; AID 602393, 2012; in the data active = activation above about 40%; inconclusive = no clear call, values can overlap the other calls;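 note: 0% = median of the plate's neutral control wells and 100% = double that signal; a rise in the Bmi1 reporter signal indicates esBAF inhibition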
PfHsp90 set2: growth inhibition of PfHsp90-expressing yeast, primary screen, antimalarial PfHsp90 inhibitor project, S. cerevisiae, BacTiter-Glo luminescence, single point, set 2; BacTiter-Glo ATP, 48 h; yeast lacking PDR1 and PDR3 efflux regulators; inhibition, % at 9.4 µM; hit rate 0.32% among 310,000; AID 504621, 2011;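 active = every replicate shows inhibition above about 80%, whatever the replicate mean, limit read from the data; inconclusive = mean inhibition reaches the set limit but some replicate falls short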;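 note: 0% = DMSO neutral controls and 100% = 20 µM radicicol positive controls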
Wnt act: Wnt/beta-catenin pathway activators, primary screen, cell-based, plate reader, single point. Wnt/beta-catenin reporter cell assay, activator. activation, % at 9.35 µM. hit rate 1.2% among 300,000; in the data active = activation above about 30%, passing the limit was not always enough; inconclusive = no clear call, values can overlap the other calls;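 note: 0% = neutral control wells and 100% = positive control wells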
Vif imaging: HIV Vif self-association inhibitors, primary screen, imaging, HEK293T, single point; HEK293T cells, Vif self-association by quenched fluorescence, 24 h; inhibition, % at 7.49 µM; hit rate 0.35% among 340,000; in the data active = inhibition above about 50%, passing the limit was not always enough; inconclusive = no clear call, values can overlap the other calls; inactive = below about 31%
Glyco luc inh: increase of ERlucT glycosylation luciferase signal, primary screen, N-linked glycosylation inhibitor project, D54 ERlucT cells, luminescence, set 2; AID 588692, 2011; D54 ERlucT glycosylation luciferase reporter, 24 h; percent of 100 nM tunicamycin response; hit rate 0.23% among 360,000; reporter increase, % at 12.5 µM;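 active = mean luciferase reporter signal, scaled so untreated is 0 and the glycosylation-blocking control 100, at or above a set limit in every replicate; inconclusive = mean reaches the limit but not every replicate does; inactive = mean below the limit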;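 note: luciferase carries N-glycosylation sites so blocking glycosylation raises the light; 0% = median of neutral control wells and 100% = median of 100 nM tunicamycin wells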
MITF TRPM1 HTS: activators of MITF-driven TRPM1 promoter reporter, primary screen, cell-based, SK-MEL-5, luciferase, single point | SK-MEL-5 TRPM1-promoter luciferase, 24 h; % of positive control, neutral wells = 0 | activation, % at 12.5 µM | hit rate 0.75% among 300,000 | AID 588334, 2011;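 active = mean activation of at least 80% with every replicate also reaching 80%; inconclusive = mean reaches 80% but some replicate falls short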;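 note: 0% = neutral control wells and 100% = parthenolide positive control wells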
Active calls of the source: *; ? = inconclusive; / = no result given.

SMILES | esBAF inh | PfHsp90 set2 | Wnt act | Vif imaging | Glyco luc inh | MITF TRPM1 HTS
Nc1nc(OCc2ccccc2)c2[nH]cnc2n1 | -4 | -3 | 3 | -9 | 3 | -17
O=C(Nc1ccccc1F)Nc1ccccc1F | 56* | -24 | 54* | -4 | -2 | 41
Clc1cccc(-c2cc3nc4c(c(N5CCOCC5)n3n2)CCCC4)c1 | ? | -26 | / | 8 | -8 | ?
C/C(=N/NC(=O)c1cc(C(C)C)[nH]n1)c1cccs1 | -40 | 2 | 33* | 5 | -12 | 14
CC(C)c1ccc2nc(NC(=O)C3CC3)sc2c1 | 57* | -50 | 58* | -18 | -4 | 60
Cc1cc(OCC(F)(F)C(F)(F)C(F)(F)C(F)F)nc(N)n1 | 50* | / | 29 | -3 | 0 | /
O=C1/C(=C/c2cccs2)CCC/C1=C\c1cccs1 | 60* | -3 | 36* | -4 | -8 | 77
CC1CN(CCCCSc2ccc(Cl)cc2)CC(C)O1 (stereo not drawn) | -1 | 4 | 4 | -2 | -1 | 1
CCC(=O)OCOc1ccc(/C=C2/CCC(CN(C)C)C2=O)cc1 (stereo not drawn) | / | 143* | 16 | -9 | -8 | -67
C=CCn1c(-c2cc3cccc(OC)c3o2)n[nH]c1=S | / | 10 | -1 | 5 | 1 | -7
CCOC(=O)c1c(NC(C)=O)sc2c1CCN(Cc1ccccc1)C2 | 4 | -14 | 0 | / | -2 | /
CC1Oc2ccccc2N(CC(=O)N2CCCC2)C1=O (stereo not drawn) | -10 | -19 | 0 | 4 | 1 | -1
O=c1cnc2ccccc2n1Cc1ccccc1C(F)(F)F | -9 | 9 | -1 | -7 | 0 | -5
O=C(COc1cccc2cccnc12)Nc1nccs1 | 29 | -9 | 53* | ? | -6 | /
Cc1ccc(C(=O)CC(=O)c2cccc(F)c2)c(O)c1 | 46* | / | / | -8 | 4 | /
COc1ccccc1CNC(=O)Cn1cccc1C(=O)c1ccccc1C | 43* | -28 | 5 | -5 | -2 | 26
Cn1cccc1-c1cc(C(=O)N/N=C/c2ccc(F)cc2)[nH]n1 | 1 | -6 | 2 | -20 | 3 | 2
O=C(CN1C(=O)COc2ccccc21)N(Cc1ccccc1)Cc1ccccn1 | -3 | 12 | / | -8 | 0 | -7
Cc1ccc(-n2ncc3c(=O)n(CC#N)cnc32)cc1C | 16 | 5 | 3 | -3 | 0 | 3
O=C1N=C(N2CCOCC2)S/C1=C/c1ccc(-c2ccccc2Cl)o1 | 0 | -16 | / | 38 | -1 | /
COc1ccccc1NNC(=O)c1cc(C(C)(C)C)nn1Cc1ccccc1 | / | -10 | 54* | -6 | -7 | /
O=C(Nc1ccncc1)Nc1ccccn1 | -3 | -23 | / | -5 | 8 | 24
c1ccc(-c2nnc(-c3ccccc3)nn2)cc1 | / | / | 50* | 0 | -12 | /
COC(=O)CCC(=O)OC1(C)C(=O)C2=CN(Cc3ccc(OC)cc3)C(c3ccc(OC)cc3)=CC2=C(Br)C1=O (stereo not drawn) | 8 | -1 | 0 | / | 6 | 25
CCC(=O)Nc1c(C(=O)Nc2ccc3c(c2)OCCO3)oc2ccccc12 | / | 9 | 36* | -7 | -3 | 98*
SMILES | esBAF inh | PfHsp90 set2 | Wnt act | Vif imaging | Glyco luc inh | MITF TRPM1 HTS
C[C@H]1CN([C@@H](C)CO)C(=O)c2cc(C3=CCCC3)cnc2O[C@H]1CN(C)Cc1ccccc1F | -7 | / | / | / | / | /
Cc1ccnc(N(C(=O)c2cccs2)C(=O)c2cccs2)c1 | 8 | -4 | ? | 0 | -1 | 30
CCCN1C(=O)c2ccc(C(=O)Nc3ccc4c(c3)OCO4)cc2C1=O | 63* | -13 | 9 | -3 | 1 | 66
OC[C@H]1O[C@@H](n2cnc3c(NC4CCCC4)ncnc32)[C@H](O)[C@@H]1O | -2 | -7 | 1 | 67* | -1 | 17
Cc1ccnc(NC(=O)c2cc([N+](=O)[O-])cc([N+](=O)[O-])c2)c1 | / | -42 | 0 | 4 | 4 | -19
Fc1ccc2cc(-c3ccccc3)ncc2c1 | 61* | -1 | 33* | 4 | 1 | 92*
CCOC(=O)C1=C(C)N=c2sc(=Cc3cc(Cl)c(OCC(=O)O)c(OC)c3)c(=O)n2C1c1ccccc1Cl (stereo not drawn) | 2 | / | -2 | 9 | -1 | /
O=C(NCc1cccs1)c1cc(-c2ccccc2)on1 | 40 | -1 | / | -4 | -3 | 99*
O=C(Nc1cccc(F)c1)Nc1ccc2c(c1)CCC2 | 64* | -4 | 34* | -4 | -4 | ?
COc1ccc(/C=C(/NC(=O)c2ccc(Br)cc2)C(=O)Nc2cccc(C(=O)O)c2)cc1 | / | / | 8 | 9 | 0 | /
CC(=O)Nc1cc2nn(-c3ccccc3)nc2cc1C | 8 | 0 | 22 | -3 | -13 | 7
CC(=O)c1ccc(OCc2ccccc2)c(C)c1O | 69* | 29 | 31* | -2 | -1 | 77
Cc1ccc(NC(=O)c2cnn(-c3ccccc3)c2C)cc1 | -23 | 3 | 22 | -2 | -14 | /
N#CC1=C(N)OC2=C(C(=O)CCC2)C1C1C=CCCC1 (stereo not drawn) | / | 23 | / | 9 | 2 | 3
Cc1ccc(F)cc1NC(=O)c1ccc(OCC2CCCO2)cc1 (stereo not drawn) | 47* | 7 | -5 | 2 | 2 | 44
CCC(C)NC(=O)c1cc(CC(C)C)on1 (stereo not drawn) | 54* | -6 | 10 | -2 | -1 | /
CCOC(=O)c1nn(-c2ccc3c(c2)OCO3)cc1O | / | 22 | / | -2 | -2 | 90*
Cc1ccc(N2C(=O)c3ccccc3NC2(C(=O)O)c2ccccc2)cc1Cl (stereo not drawn) | 60* | 22 | 57* | -9 | 0 | 34
O=C(O)c1c(NC(=O)c2cccc3ccccc23)sc2c1CCC2 | 4 | 2 | -6 | 7 | 1 | /
O=C(C1CC1)N1C[C@@H]2[C@H](c3ccccc31)[C@H](CO)N2C(=O)c1ccccc1F | -7 | / | / | / | / | /
CCC(COC)NC(=O)CCc1nnc(Cc2cccc(C(F)(F)F)c2)o1 (stereo not drawn) | 29 | -14 | 24 | -2 | 2 | 43
CCCn1c(N/N=C\C=C\c2ccccc2)nc2c1c(=O)[nH]c(=O)n2C | / | -25 | -1 | 9 | 7 | 3
CC(=O)c1ccc(OCc2cc(C(=O)N(C)C3CCOC3)no2)cc1 (stereo not drawn) | 61* | -18 | 25 | -12 | -4 | 70
Cc1cc(N=Nc2ccccc2)cc(C)c1NC(=O)C(F)(F)F | / | -11 | 43* | -4 | 1 | 107*
O=C(NO)c1ccc(OC(F)F)cc1 | / | 19 | 4 | 1 | 36* | -3
CCOc1ccccc1NC(=O)C(Sc1ccccc1)c1ccccc1 (stereo not drawn) | -3 | 24 | / | 6 | -2 | -9

Bioassay records as filed in PubChem.
